Measured values from the supplement of paper PMC10849652.
Targets with a hit are over-represented here; the source holds about 7,900 in all. About 0.6% of all pairs of compound and target were hits. Unmarked numbers belong to inactive results.

What was measured:
Experiment in all cases: log2 fold change, soluble protein after heating vs DMSO (PISA); higher = thermal stabilisation; K562 cells, 10 uM, 30 min; active = over 0.2 and 3.5 SD of the protein, either way, in both replicates (recomputed)
[1] = compound: COC1=CC=C(C=C1)CN2C=CC3=C2C=C(C=C3)C(=O)NO
Method in brief: (§1)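 K562 cells at 2×10^6 cells/mL were exposed to 10 μM compound for 30 min, then aliquots were heated for 3 min across 48°C-58°C, pooled, and extracted in PBS containing 0.5% NP-40 at 4°C. The supernatant after 21,000xg for 90 min was taken as soluble protein and measured by TMTpro 16plex LC-MS/MS with channel sums equalised. Thermal stability is reported relative to control samples, with values from duplicates. Fold changes are given on a log2 scale.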

filanesib = compound: CON(C)C(=O)N1N=C(c2cc(F)ccc2F)S[C@@]1(CCCN)c1ccccc1 [filanesib]
Method in brief: as §1

zotarolimus = compound: CO[C@H]1C[C@@H]2CC[C@@H](C)[C@@](O)(O2)C(=O)C(=O)N2CCCC[C@H]2C(=O)O[C@H]([C@H](C)C[C@@H]2CC[C@H](n3cnnn3)[C@H](OC)C2)CC(=O)[C@H](C)/C=C(\C)[C@@H](O)[C@@H](OC)C(=O)[C@H](C)C[C@H](C)/C=C/C=C/C=C/1C [zotarolimus]
Method in brief: as §1

idasanutlin = compound: COc1cc(C(=O)O)ccc1NC(=O)[C@@H]1N[C@@H](CC(C)(C)C)[C@](C#N)(c2ccc(Cl)cc2F)[C@H]1c1cccc(Cl)c1F [idasanutlin]
Method in brief: as §1

alisertib = compound: COc1cc(Nc2ncc3c(n2)-c2ccc(Cl)cc2C(c2c(F)cccc2OC)=NC3)ccc1C(=O)O [alisertib]
Method in brief: as §1

[2] = compound: COc1cc2nc(-c3cc(F)ccc3O)nc(N[C@@H]3CNC[C@H]3C(C)(C)O)c2cc1OC
Method in brief: as §1

gefitinib = compound: COc1cc2ncnc(Nc3ccc(F)c(Cl)c3)c2cc1OCCCN1CCOCC1 [gefitinib]
Method in brief: as §1

[3] = compound: COc1cccc2cc(-c3nc([C@H]4CC[C@H](C(=O)O)CC4)n4ncnc(N)c34)[nH]c12
Method in brief: as §1

lapatinib = compound: CS(=O)(=O)CCNCc1ccc(-c2ccc3ncnc(Nc4ccc(OCc5cccc(F)c5)c(Cl)c4)c3c2)o1 [lapatinib]
Method in brief: as §1

pictilisib = compound: CS(=O)(=O)N1CCN(Cc2cc3nc(-c4cccc5[nH]ncc45)nc(N4CCOCC4)c3s2)CC1 [pictilisib]
Method in brief: as §1

[4] = compound: CS(=O)(=O)c1ccc(-c2cnc(N)c(C(=O)Nc3ccccc3)n2)cc1
Method in brief: as §1

crizotinib = compound: C[C@@H](Oc1cc(-c2cnn(C3CCNCC3)c2)cnc1N)c1c(Cl)ccc(F)c1Cl [crizotinib]
Method in brief: as §1

[5] = compound: C[C@@H]1COCCN1C2=NC(=NC(=C2)C3(CC3)S(=O)(=O)C)C4=C5C=CNC5=CC=C4
Method in brief: as §1

[6] = compound: C[C@H](C1=CC=C(C=C1)C(=O)NC2=C3C=CNC3=NC=C2)N
Method in brief: as §1

duvelisib = compound: C[C@H](Nc1ncnc2nc[nH]c12)c1cc2cccc(Cl)c2c(=O)n1-c1ccccc1 [duvelisib]
Method in brief: as §1

gandotinib = compound: Cc1cc(Nc2cc(CN3CCOCC3)c3nc(C)c(Cc4ccc(Cl)cc4F)n3n2)n[nH]1 [gandotinib]
Method in brief: as §1

tozasertib = compound: Cc1cc(Nc2cc(N3CCN(C)CC3)nc(Sc3ccc(NC(=O)C4CC4)cc3)n2)n[nH]1 [tozasertib]
Method in brief: as §1

[7] = compound: Cc1cc(SCc2sc(-c3ccc(C(F)(F)F)cc3)nc2C)ccc1OCC(=O)O
Method in brief: as §1

doramapimod = compound: Cc1ccc(-n2nc(C(C)(C)C)cc2NC(=O)Nc2ccc(OCCN3CCOCC3)c3ccccc23)cc1 [doramapimod]
Method in brief: as §1

ispinesib = compound: Cc1ccc(C(=O)N(CCCN)[C@@H](c2nc3cc(Cl)ccc3c(=O)n2Cc2ccccc2)C(C)C)cc1 [ispinesib]
Method in brief: as §1

UniProt P15735, sequence (P15735 whole entry, looked up): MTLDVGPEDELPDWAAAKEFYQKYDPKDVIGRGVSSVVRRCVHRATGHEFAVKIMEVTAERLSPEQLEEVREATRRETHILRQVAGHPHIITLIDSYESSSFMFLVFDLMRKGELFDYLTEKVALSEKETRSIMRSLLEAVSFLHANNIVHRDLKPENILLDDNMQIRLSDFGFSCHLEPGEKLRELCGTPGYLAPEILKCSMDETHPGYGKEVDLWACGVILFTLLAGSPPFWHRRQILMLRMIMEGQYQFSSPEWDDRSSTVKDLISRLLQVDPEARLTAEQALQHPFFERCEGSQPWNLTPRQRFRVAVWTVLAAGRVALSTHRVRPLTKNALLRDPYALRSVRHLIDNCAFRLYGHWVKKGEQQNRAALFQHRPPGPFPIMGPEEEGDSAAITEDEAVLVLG
UniProt Q9UBV8, sequence (Q9UBV8 whole entry, looked up): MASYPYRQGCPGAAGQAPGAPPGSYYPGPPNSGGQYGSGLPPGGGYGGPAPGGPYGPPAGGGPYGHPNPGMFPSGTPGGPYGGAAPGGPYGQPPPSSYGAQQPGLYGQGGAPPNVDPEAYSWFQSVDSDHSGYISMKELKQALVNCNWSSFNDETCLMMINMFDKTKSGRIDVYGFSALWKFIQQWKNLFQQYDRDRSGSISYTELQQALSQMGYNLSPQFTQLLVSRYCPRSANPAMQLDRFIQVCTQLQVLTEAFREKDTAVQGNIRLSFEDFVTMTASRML
UniProt Q92871, sequence (Q92871 whole entry, looked up): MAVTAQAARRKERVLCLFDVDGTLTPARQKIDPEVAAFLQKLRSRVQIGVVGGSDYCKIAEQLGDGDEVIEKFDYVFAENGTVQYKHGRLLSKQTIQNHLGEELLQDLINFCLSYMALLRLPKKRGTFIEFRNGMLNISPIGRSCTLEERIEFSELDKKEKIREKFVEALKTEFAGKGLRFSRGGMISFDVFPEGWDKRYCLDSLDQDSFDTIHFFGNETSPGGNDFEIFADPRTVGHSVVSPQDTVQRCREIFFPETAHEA
UniProt Q9BRP1, sequence (Q9BRP1 whole entry, looked up): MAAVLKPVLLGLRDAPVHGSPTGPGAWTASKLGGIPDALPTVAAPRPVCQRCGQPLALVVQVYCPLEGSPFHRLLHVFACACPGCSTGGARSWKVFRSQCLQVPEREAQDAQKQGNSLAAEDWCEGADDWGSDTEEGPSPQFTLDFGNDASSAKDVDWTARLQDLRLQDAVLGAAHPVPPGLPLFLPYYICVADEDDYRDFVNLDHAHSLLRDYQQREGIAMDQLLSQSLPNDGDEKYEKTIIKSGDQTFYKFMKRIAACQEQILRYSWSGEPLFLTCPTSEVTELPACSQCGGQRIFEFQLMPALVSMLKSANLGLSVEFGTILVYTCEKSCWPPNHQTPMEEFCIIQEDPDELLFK
UniProt O15067, sequence (O15067 whole entry, looked up): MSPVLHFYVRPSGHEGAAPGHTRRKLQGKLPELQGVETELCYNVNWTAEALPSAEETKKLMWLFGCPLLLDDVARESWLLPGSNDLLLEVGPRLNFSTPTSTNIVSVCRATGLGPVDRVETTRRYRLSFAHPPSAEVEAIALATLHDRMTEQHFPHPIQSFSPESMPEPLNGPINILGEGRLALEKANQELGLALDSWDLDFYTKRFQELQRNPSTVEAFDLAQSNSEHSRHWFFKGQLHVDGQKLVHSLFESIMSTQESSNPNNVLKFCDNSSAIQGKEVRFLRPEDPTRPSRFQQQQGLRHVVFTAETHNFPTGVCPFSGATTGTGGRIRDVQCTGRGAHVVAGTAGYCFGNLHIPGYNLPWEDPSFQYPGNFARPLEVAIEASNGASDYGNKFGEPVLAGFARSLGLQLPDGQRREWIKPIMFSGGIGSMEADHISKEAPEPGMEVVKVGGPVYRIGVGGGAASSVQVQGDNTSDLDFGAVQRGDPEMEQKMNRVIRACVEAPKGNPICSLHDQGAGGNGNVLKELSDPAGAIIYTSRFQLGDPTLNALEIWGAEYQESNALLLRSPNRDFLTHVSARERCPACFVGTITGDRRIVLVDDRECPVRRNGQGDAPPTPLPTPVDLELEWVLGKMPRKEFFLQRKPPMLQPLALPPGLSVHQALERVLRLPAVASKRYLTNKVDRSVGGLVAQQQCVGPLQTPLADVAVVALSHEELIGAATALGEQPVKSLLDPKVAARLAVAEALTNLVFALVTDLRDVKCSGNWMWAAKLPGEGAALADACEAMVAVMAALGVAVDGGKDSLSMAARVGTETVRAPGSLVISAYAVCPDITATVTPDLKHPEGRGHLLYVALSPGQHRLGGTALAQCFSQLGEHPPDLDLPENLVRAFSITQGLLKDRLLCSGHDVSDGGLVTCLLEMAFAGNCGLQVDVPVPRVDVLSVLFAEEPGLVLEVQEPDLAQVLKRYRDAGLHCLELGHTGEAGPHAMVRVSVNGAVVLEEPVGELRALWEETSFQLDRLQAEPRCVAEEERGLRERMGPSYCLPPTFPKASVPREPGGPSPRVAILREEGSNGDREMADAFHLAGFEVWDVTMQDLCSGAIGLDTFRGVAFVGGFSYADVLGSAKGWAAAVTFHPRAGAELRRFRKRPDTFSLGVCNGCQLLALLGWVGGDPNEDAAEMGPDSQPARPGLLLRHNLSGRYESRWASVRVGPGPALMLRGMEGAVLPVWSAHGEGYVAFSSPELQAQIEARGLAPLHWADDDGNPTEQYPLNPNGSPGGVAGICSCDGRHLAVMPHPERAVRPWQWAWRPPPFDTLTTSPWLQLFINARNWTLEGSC
UniProt Q9UKL6, sequence (Q9UKL6 whole entry, looked up): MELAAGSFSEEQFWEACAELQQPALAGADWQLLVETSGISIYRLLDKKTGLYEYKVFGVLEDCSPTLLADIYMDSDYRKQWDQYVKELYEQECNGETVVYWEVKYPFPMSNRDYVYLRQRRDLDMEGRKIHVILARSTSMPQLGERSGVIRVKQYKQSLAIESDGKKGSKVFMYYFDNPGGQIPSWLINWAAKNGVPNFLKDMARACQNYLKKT
UniProt P50336, sequence (P50336 whole entry, looked up): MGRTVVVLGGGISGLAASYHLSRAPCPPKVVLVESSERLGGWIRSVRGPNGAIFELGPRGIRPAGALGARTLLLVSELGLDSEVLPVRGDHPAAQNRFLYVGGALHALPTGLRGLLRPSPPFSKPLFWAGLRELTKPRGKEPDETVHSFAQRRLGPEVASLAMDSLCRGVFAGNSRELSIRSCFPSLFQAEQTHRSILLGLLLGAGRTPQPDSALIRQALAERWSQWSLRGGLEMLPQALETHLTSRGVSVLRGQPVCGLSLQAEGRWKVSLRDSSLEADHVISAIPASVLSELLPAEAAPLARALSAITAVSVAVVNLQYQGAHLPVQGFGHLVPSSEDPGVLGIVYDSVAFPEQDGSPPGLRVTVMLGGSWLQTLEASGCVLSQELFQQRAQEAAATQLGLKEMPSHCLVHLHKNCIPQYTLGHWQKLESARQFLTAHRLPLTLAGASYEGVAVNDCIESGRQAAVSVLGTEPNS
UniProt Q9Y244, sequence (Q9Y244 whole entry, looked up): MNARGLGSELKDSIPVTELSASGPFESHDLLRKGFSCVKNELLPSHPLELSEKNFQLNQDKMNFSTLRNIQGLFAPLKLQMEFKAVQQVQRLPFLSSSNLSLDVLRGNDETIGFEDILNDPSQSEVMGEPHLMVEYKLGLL
UniProt Q7Z7A4, sequence (Q7Z7A4 whole entry, looked up): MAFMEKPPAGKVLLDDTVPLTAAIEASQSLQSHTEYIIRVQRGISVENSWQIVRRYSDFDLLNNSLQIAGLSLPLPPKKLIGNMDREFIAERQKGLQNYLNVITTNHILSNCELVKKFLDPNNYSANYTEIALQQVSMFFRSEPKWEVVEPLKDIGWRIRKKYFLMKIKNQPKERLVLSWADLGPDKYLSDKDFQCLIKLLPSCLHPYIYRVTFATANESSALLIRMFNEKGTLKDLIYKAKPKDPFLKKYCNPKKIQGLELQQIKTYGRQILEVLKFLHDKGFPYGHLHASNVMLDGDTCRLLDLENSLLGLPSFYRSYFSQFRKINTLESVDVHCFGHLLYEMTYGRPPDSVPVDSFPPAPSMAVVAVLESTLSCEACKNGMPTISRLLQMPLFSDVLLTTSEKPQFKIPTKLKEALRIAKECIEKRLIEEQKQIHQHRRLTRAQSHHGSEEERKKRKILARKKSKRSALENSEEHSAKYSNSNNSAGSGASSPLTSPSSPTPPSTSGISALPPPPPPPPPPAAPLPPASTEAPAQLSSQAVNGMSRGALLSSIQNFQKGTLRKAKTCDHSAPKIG
UniProt Q9UMR5, sequence (Q9UMR5 whole entry, looked up): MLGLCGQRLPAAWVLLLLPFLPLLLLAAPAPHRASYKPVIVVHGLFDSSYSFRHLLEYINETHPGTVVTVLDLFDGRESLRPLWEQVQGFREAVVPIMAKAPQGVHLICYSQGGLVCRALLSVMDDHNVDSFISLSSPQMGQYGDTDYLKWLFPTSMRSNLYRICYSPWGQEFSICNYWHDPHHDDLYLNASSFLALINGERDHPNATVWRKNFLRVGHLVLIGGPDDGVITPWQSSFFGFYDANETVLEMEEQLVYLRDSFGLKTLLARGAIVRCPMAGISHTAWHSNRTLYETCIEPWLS
UniProt Q9UG56, sequence (Q9UG56 whole entry, looked up): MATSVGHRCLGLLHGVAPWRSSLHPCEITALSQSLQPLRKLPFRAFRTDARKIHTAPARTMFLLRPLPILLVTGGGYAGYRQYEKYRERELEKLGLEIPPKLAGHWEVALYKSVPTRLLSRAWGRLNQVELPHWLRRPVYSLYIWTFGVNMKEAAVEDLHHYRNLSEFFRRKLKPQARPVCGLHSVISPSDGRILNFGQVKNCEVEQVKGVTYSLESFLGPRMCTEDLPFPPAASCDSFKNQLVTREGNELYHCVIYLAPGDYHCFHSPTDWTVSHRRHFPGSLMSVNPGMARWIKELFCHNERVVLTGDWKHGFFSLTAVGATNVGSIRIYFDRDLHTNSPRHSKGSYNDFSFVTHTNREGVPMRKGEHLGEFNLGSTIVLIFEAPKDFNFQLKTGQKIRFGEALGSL

Target | log2 fold change [1] | log2 fold change (filanesib) | log2 fold change (zotarolimus) | log2 fold change (idasanutlin) | log2 fold change (alisertib) | log2 fold change [2] | log2 fold change (gefitinib) | log2 fold change [3] | log2 fold change (lapatinib) | log2 fold change (pictilisib) | log2 fold change [4] | log2 fold change (crizotinib) | log2 fold change [5] | log2 fold change [6] | log2 fold change (duvelisib) | log2 fold change (gandotinib) | log2 fold change (tozasertib) | log2 fold change [7] | log2 fold change (doramapimod) | log2 fold change (ispinesib)
POLR2G (UniProt P62487) | 0.039 | -0.014 | -0.046 | -0.006 | -0.054 | 0.127 | 0.001 | 0.106 | -0.022 | 0.109 | 0.006 | 0.257 | 0.111 | 0.125 | 0.087 | 0.191 | -0.051 | -0.026 | -0.016 | 0.035
PEF1 (UniProt Q9UBV8) | -0.009 | -0.038 | 0.041 | -0.009 | -0.008 | -0.089 | -0.011 | 0.058 | 0.032 | -0.076 | 0.119 | 0.094 | 0.059 | -0.102 | 0.103 | -0.019 | 0.06 | 0.019 | -0.091 | 0.208
PCTP (UniProt Q9UKL6) | -0.007 | -0.175 | -0.066 | 0.029 | -0.081 | -0.239 (active) | -0.024 | -0.031 | 0.052 | 0.392 (active) | 0.094 | -0.135 | 0.031 | 0.003 | -0.039 | 0.029 | -0.042 | -0.033 | -0.048 | 0.015
PFAS (UniProt O15067) | 0.149 | -0.045 | 0.069 | 0.085 | 0.029 | 0.26 | -0.005 | 0.013 | -0.063 | -0.449 (active) | -0.062 | 0.124 | 0.014 | 0 | -0.026 | -0.152 | -0.132 | 0.081 | -0.018 | 0.128
PHKG2 (UniProt P15735) | 0.014 | -0.01 | -0.051 | 0.007 | -0.026 | 0.219 | -0.063 | 0.015 | 0.105 | -0.055 | 0.015 | 0 | -0.097 | 0.053 | -0.077 | -0.017 | -0.134 | -0.006 | 0.044 | 0.018
PPOX (UniProt P50336) | 0.324 | -0.226 | 0.352 | 0.574 (active) | 0.033 | -0.178 | 0.116 | 0.021 | 0.471 | 0.475 | 0.173 | -0.197 | 0.128 | -0.077 | 0.304 | 0.427 | 0.019 | 0.091 | 0.378 | 0.02
POMP (UniProt Q9Y244) | 0.175 | 0.082 | 0.012 | 0.115 | -0.153 | -0.016 | 0.076 | -0.03 | -0.022 | 0.031 | -0.086 | -0.059 | -0.023 | -0.076 | 0.055 | 0.027 | 0.001 | -0.245 | -0.143 | 0.108
PDCD2L (UniProt Q9BRP1) | 0.085 | 0.014 | -0.033 | -0.031 | -0.033 | 0 | -0.09 | -0.018 | -0.048 | -0.062 | -0.059 | -0.048 | -0.083 | 0.068 | 0.053 | 0.225 | -0.007 | 0.097 | -0.058 | 0.062
PMM1 (UniProt Q92871) | -0.084 | 0.021 | -0.003 | 0.022 | -0.039 | 0.124 | 0.16 | 0.022 | -0.02 | -0.17 | 0.051 | 0.008 | 0.032 | 0.019 | 0.07 | -0.075 | -0.114 | -0.011 | 0.027 | 0.026
PPT2 isoform 3 (UniProt Q9UMR5) | 0.052 | 0.008 | -0.019 | -0.082 | -0.114 | -0.029 | -0.004 | 0.093 | 0.035 | 0.024 | 0.074 | -0.182 | -0.021 | -0.148 | 0.057 | 0.001 | -0.04 | -0.069 | 0.006 | -0.041
PXK (UniProt Q7Z7A4) | 0.105 | -0.005 | 0.021 | -0.035 | -0.057 | 0.069 | -0.001 | 0.015 | 0.03 | 0.127 | -0.06 | -0.139 | 0.032 | -0.026 | -0.023 | -0.042 | -0.024 | 0.011 | -0.025 | -0.203
PISD (UniProt Q9UG56) | -0.018 | -0.012 | 0.015 | -0.074 | -0.024 | 0.148 | 0.008 | 0.012 | -0.009 | 0.036 | 0 | -0.023 | 0.045 | -0.018 | 0.044 | -0.004 | -0.025 | 0.036 | 0.006 | 0.02
